Broadly, the inhibition is the change of the read-out against control, counted positive when it falls.

The whole screen tested about 9,900 compounds, of which about 90 (0.9%) were called active. Roughly 2% stayed inconclusive and do not appear here.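 Rule for the calls: active = mean normalized replicate activity at least 50 and at least half of replicates each reaching 50; inconclusive = only one of the two criteria met; inactive = neither criterion met.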 What follows is part of a selection rich in actives, with near analogues and random picks from the rest.

The nature of the experiment: reduction of CTGF mRNA in DLD1 cells – DLD1 colon cancer cells, RT-qPCR, single point, primary screen (AID 743449).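 Note: 0% = neutral control wells and 100% = dasatinib control wells; higher means stronger suppression of CTGF expression like dasatinib.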 The following applies: 24 h, at 12.5 µM, active compounds read high. In general terms: Real-time PCR tracks product formation cycle by cycle.
For `C[C@H]1CN([C@@H](C)CO)C(=O)c2cc(-c3ccncc3)cnc2O[C@@H]1CN(C)C(=O)CN1CCOCC1`, the inhibition was 4.89% (inactive).
The result for `COc1ccccc1NC(=O)N1CCCCN2[C@H](CO)[C@@H](c3ccc(-c4cccc(C#N)c4)cc3)[C@H]2C1` reads -21.9% (inactive); that for `O=C(C[C@H]1CC[C@H]2[C@@H](COC[C@@H](O)CN2C(=O)Nc2ccccc2)O1)NCc1ccccc1F`, 8.8% (inactive).
Turning to `C[C@@H]1CN([C@H](C)CO)C(=O)c2cccc(NC(=O)c3nc4ccccc4s3)c2O[C@@H]1CN(C)C(=O)Nc1ccc2c(c1)OCO2`, the inhibition was 6.24% (inactive).
As for `COc1ccccc1C(=O)Nc1ccc2c(c1)C(=O)N(C)C[C@H](OC)[C@H](C)CN(C(C)=O)[C@H](C)CO2`, the figure is -22.7% (inactive).
Consider `CCC(=O)N1C[C@H](C)[C@@H](OC)CN(C)C(=O)c2ccc(NC(=O)CC(F)(F)F)cc2OC[C@@H]1C`, for which the inhibition was -9.99% (inactive).
Consider `C/C=C/c1ccc([C@H]2[C@@H](CNC(=O)CC3CC3)N(C(=O)CC)[C@H]2CO)cc1`, for which the inhibition was -13.1% (inactive).
For the compound `O=C(c1cccc(F)c1)N1CCCCN2[C@H](C1)[C@@H](c1ccc(C#CC3(O)CCCC3)cc1)[C@@H]2CO`, the inhibition is 30.5% (inactive).
As to `C[C@H](O)C#Cc1ccc([C@@H]2[C@@H](CO)N3CCCCN(C(=O)c4ccc5c(c4)OCO5)C[C@H]23)cc1`, the inhibition is -21.5% (inactive).
For the compound `CO[C@H]1CN(C)C(=O)c2cc(NC(=O)Nc3ccccc3F)ccc2OC[C@@H](C)N(CCC(F)(F)F)C[C@@H]1C`, the inhibition is 8.27% (inactive).
As for `COc1ccc2c3c(n(C)c2c1)[C@H](CO)N(C)CC31CCN(C(=O)NC(C)C)CC1`, the inhibition is 18.6% (inactive).
Turning to `C[C@@H]1CN([C@@H](C)CO)C(=O)c2ccccc2-c2ccccc2CO[C@H]1CN(C)C(=O)Nc1ccc(-c2ccccc2)cc1`, the inhibition was 73.6% (active).
Consider `C[C@H]1CN([C@@H](C)CO)C(=O)c2ccccc2-c2ccccc2CO[C@H]1CN(C)S(=O)(=O)c1cn(C)cn1`, for which the inhibition was 10.4% (inactive).
Take `COc1ccc2c3c(n(C)c2c1)[C@@H](CO)N(C(=O)Nc1ccc(F)cc1)CC31CCN(C(=O)c2ccc3c(c2)OCO3)CC1`: the inhibition was 8.8% (inactive).
Consider `O=S(=O)(c1ccccc1)N1CCCCN2[C@@H](CO)[C@H](c3ccc(C#CC4CCCC4)cc3)[C@@H]2C1`, for which the inhibition was 1.07% (inactive).
As to `O=C(C1CCOCC1)N1C[C@H]2[C@@H](c3ccccc31)[C@H](CO)N2C(=O)Cc1ccccn1`, the inhibition was -3.22% (inactive).
For `C[C@H]1CN([C@@H](C)CO)C(=O)Cc2cc(NC(=O)C3CCCCC3)ccc2O[C@H]1CN(C)Cc1ccc(Cl)c(Cl)c1`, the inhibition is 35.6% (inactive).
On to `COC(=O)C[C@H]1CC[C@@H](N)[C@@H](CO)O1`, for which the inhibition was 15.9% (inactive).
As for `C[C@H](CO)N1C[C@H](C)[C@@H](CN(C)C(=O)c2cc(-c3ccccc3)on2)OCc2cnnn2CCCC1=O`, the figure is -12.2% (inactive); as for `COc1ccccc1C(=O)Nc1ccc2c(c1)C(=O)N(C)C[C@H](OC)[C@@H](C)CN(C(C)=O)[C@@H](C)CO2`, 64.2% (active).
As for `COc1ccc(NC(=O)N(C)C[C@H]2Oc3c(NC(=O)CCCCCC(=O)Nc4ccccc4N)cccc3C(=O)N([C@H](C)CO)C[C@@H]2C)cc1`, the figure is 51% (active); as for `O=S(=O)(Cc1ccccc1)N1CC2(C1)[C@H](c1ccccc1)[C@H](CO)N2CC1CCCC1`, 63.5% (active).
Regarding `C[C@@H]1CN([C@H](C)CO)C(=O)c2ccccc2-c2ccccc2CO[C@@H]1CN(C)C(=O)Nc1ccc(-c2ccccc2)cc1`, the inhibition is 39.6% (inactive).
As for `Cc1ccc(S(=O)(=O)Nc2ccc3c(c2)C(=O)N([C@H](C)CO)C[C@H](C)[C@@H](CN(C)S(=O)(=O)c2cccs2)OCCCC[C@H](C)O3)cc1`, the inhibition is -31% (inactive).
As for `O=C(CN1CCOCC1)N1CC(=O)N2[C@H](C1)[C@@H](c1ccc(-c3cccc(F)c3)cc1)[C@@H]2CO`, the figure is 10.6% (inactive).
`C[C@H]1CC=CC[C@H](c2cccc(Cl)c2)NC(=O)[C@@H](Cc2ccccc2)N(C)C(=O)c2ccccc2O1` (mixture of isomers): the inhibition was -83.3% (inactive).
For `CC(=O)N1CC2(C1)[C@H](c1ccccc1)[C@H](CO)N2C(=O)c1cnccn1`, the inhibition was -10.2% (inactive).
As to `CC(=O)N1[C@H](CO)[C@H](c2ccccc2)[C@@H]1CN(C(=O)c1ccccc1F)C(C)C`, the inhibition was 13% (inactive).
With `C[C@@H]1CCCCO[C@@H](CN(C)C(=O)Nc2ccccc2)[C@H](C)CN([C@@H](C)CO)C(=O)c2cc(NC(=O)Nc3ccccc3)ccc2O1`, the inhibition is 16.9% (inactive).

The values are drawn from PubChem BioAssay AID743449 (Broad Institute, 2014).
